Out of some 4,800 compounds screened, about 410 (8.5%) showed an effect of 50% or more. Shown is part of a subset that was picked to be rich in strong results.
These compounds were tested on Plasmodium falciparum (assay: Confirmatory screen in NF54 pLDH assay, in single point, at 2uM, 72h). Conditions: timepoint 72 hour.
Type: functional, Erythrocyte

| Compound | % Inhibition [%] |
| --- | --- |
| COc1ccc(CNc2nc(-c3nnc(-c4ccccc4)o3)nc3ccccc23)cc1 | -3 |
| O=S1(=O)c2ccccc2N=NN1Cc1ccc(Cl)cc1 | -19 |
| CCC(C)(C)C(=O)N1CCC[C@@H]1CCc1ncc(C)n1C(C)C | 14 |
| Oc1cc(OCc2ccccc2F)ccc1-c1[nH]ncc1-c1ccccc1 | 72 |
| Cc1ccc(NC(=O)COC(=O)c2nccc3ccccc23)cc1 | 11 |
| C#CCn1ccc(O)c(Cc2ccccc2)c1=O | 14 |
| COc1ccc(N2CCN(c3nc(-c4ccccc4)cs3)CC2)cc1 | 0 |
| O=C(Nc1cccc(Cl)c1)Nc1cccc(-c2cnc3n2CCC3)c1 | 75 |
| COc1nc(-c2cccc(C(=O)N3C[C@@H]4CC[C@H](C3)C(=O)N4)c2)ncc1F | 85 |
| COc1cccc(NC(=O)Cn2c(C)ccc(NS(=O)(=O)c3ccc(C)cc3)c2=O)c1 | 59 |
| Cn1c(C(C)(C)C)nc2cc(NC3CCC4(CC3)OCCO4)ccc21 | -16 |
| CNc1nc(NCCc2ccccc2)nc2ccccc12 | 92 |
| CCCc1noc([C@H]2CC(=O)N(c3ccccc3C)C2)n1 | 8 |
| C[C@@H]1CN(c2ccc(N)cn2)C[C@H](C)O1 | -12 |
| Fc1ccc(COc2ccc3ccccc3c2CNc2ccc(Br)cc2)cc1 | 10 |
| CS(=O)(=O)N1CC[C@H](CC(=O)N2CCN(c3ccc(F)cc3)CC2)C1 | -21 |
| CCc1ccc(CS(=O)(=O)NC(=O)c2cn3ccnc3s2)cc1 | 4 |
| Cc1ccc(S(=O)(=O)c2c(C)cc(-c3ccccc3)nc2N2CCOCC2)cc1 | 12 |
| N#Cc1ccc(NC(=O)[C@](F)(OC(F)(F)C(F)(F)C(F)(F)F)C(F)(F)F)cc1 | -2 |
| CCOC(=O)N1CCC(NC(=O)c2cn[nH]c2-c2ccc(OCC)c(Cl)c2)CC1 | 10 |
| CC1CN(CC(=O)NCCC#N)C(C)CO1 (configuration not stated) | 1 |
| CN1c2cc(C(=O)N3CCN(c4ccccc4Cl)CC3)ccc2C(=O)N2CCCC[C@H]21 | 5 |
| CN1CCN(C2(CNc3ccnc4ccccc34)CCCC2)CC1 | 98 |
| Cn1ccnc(N[C@@H](COc2ccccc2F)c2ccccc2)c1=O | 3 |
| Cc1nn(C)c(Cl)c1CNC[C@@H](c1ccsc1)N(C)C | 9 |
| Cc1cc(Br)c2c(c1)C(O)(N1CCCC(C)C1)C(=O)N2 (configuration not stated) | 9 |

| Compound | % Inhibition [%] |
| --- | --- |
| OC(CNC1CCCNc2ccccc21)c1ccc(Cl)s1 (configuration not stated) | 51 |
| Cc1nn(-c2ccccc2)c2c1[C@@H](c1ccc(C(F)(F)F)cc1)N(c1ccccc1)C(=O)N2 | 9 |
| CCn1cc(C(=O)Nc2n[nH]c3ccc(C(F)(F)F)cc23)cn1 | -4 |
| Cn1c(C(=O)N2CC[C@H](N)C2)ccc1-c1cccc(Br)c1 | 11 |
| CCOc1c(Br)cc(Cl)cc1NCC(=O)NC(=O)NC | 14 |
| O=C(CC1CCOCC1)NCc1ccccn1 | -24 |
| COc1cc(C(=O)Nc2scnc2C)cc(OC)c1OC | 7 |
| O=C(Nc1ccccc1)C(=O)Nc1ccc2ncc(Cl)n2c1 | 7 |
| Cc1nnc(-c2cnn(C)c2N)n1C[C@H]1CCCO1 | 9 |
| Cn1nccc1/C=C1\CC2C3CCc4cc(O)ccc4C3CCC2(C)C1O (configuration not stated) | 47 |
| Nc1ncc(C(=O)N2CCC3(CCCCCC3)C2)s1 | 98 |
| c1ccc(CC2CCN(c3[nH]cnc4ncnc3-4)CC2)cc1 | 11 |
| O=C([C@H]1CCCN(C(=O)N2CCc3sccc3C2)C1)N1CCc2[nH]ncc2C1 | -7 |
| CC(=O)c1cccc(NC(=O)c2nonc2C)c1 | -11 |
| CCc1ccc(C(=O)N2CC[C@H](CC(=O)NCc3ccccc3)C2)cc1 | 10 |
| C[C@@H](NC(=O)Nc1ccc(Cl)c(Cl)c1)C(=O)O | 10 |
| CN1CCC(=O)Nc2cc(C(=O)NCCS(=O)(=O)NCC3CCC3)ccc21 | 6 |
| Cc1c(N2CCC(C(=O)NC[C@H]3CCCO3)CC2)c(=O)n(CC(C)C)c(=O)n1-c1ccccc1 | 4 |
| O=C(C[C@H]1CCN(S(=O)(=O)c2ccc(F)cc2F)C1)NCc1ccccc1 | 10 |
| O=C1NCCC[C@@H]1Nc1ccc(C(F)(F)F)nn1 | 2 |
| C[C@H](c1ccccc1)N1C(=O)[C@@H]2CN(C(=O)CC(C)(C)C)CCN2C1=O | -13 |
| CCS(=O)(=O)Nc1ccc(Br)cc1Cl | -1 |
| C[C@@H](CNc1nc(-c2ccccc2)nc2nc(-c3ccc(Cl)cc3)oc12)N1CCCCC1 | 76 |
| Cc1ccc(S(=O)(=O)N(CC(=O)NC2CCN(C)CC2)c2cccc(Cl)c2)cc1 | 2 |
| Cn1cc(CN2CCC(C(=O)NCCCN3CCCCC3)CC2)c2cc(Cl)ccc21 | -8 |
| CC(C)CCO[C@@H](C)C(=O)NC1CCN(CC(=O)NC(C)C)CC1 | 5 |

| Compound | % Inhibition [%] |
| --- | --- |
| Cn1c(Cc2n[n+]3c(-c4ccccc4)cc(-c4ccccc4)nc3n2C)n[n+]2c(-c3ccccc3)cc(-c3ccccc3)nc12 | 95 |
| CC(C)(C)[C@H]1CCc2c(sc(NC(=O)C3(F)C(F)(F)C(F)(F)C(F)(F)C(F)(F)C3(F)F)c2C#N)C1 | 51 |
| C[C@]1(CCc2ccc(O)cc2)Nc2ccccc2-c2nc(=O)c(-c3ccc(F)cc3)nn21 | -12 |
| Oc1cccc(CN[C@H]2CCCc3occc32)c1Cl | 83 |
| COc1ccc(CNC(=N)NS(=O)(=O)c2ccc(OC)c(OC)c2)c(OC)c1 | 11 |
| COc1ccc(F)c(NC(=O)N(CCO)C(C)C)c1 | 10 |
| CCn1cc(C(=O)O)c(=O)c2cc(F)c(N3CCN(S(=O)(=O)c4ccccc4)CC3)cc21 | -6 |
| CCc1ccc(NC(=O)[C@@H]2CCn3c(C(=O)c4ccccc4)ccc32)cc1 | 6 |
| Cc1ccc(-c2ccc(=O)n(CCC(=O)N3CCN(C4CCCCC4)CC3)n2)cc1 | 0 |
| CC1CN(CCCNC(=O)Cc2c[nH]c3ccc(F)cc23)CC(C)O1 (configuration not stated) | -4 |
| COc1ccc2cc3n(c2c1)C[C@@](C)(C(=O)NC1CCCC1)N(Cc1ccc(F)cc1)C3=O | 13 |
| CCOCCC1(CN=C(N)N2CCCCC2)CCCC1 | 5 |
| Cc1ccc(S(=O)(=O)N(CC(=O)N[C@@H](C)c2ccccc2)c2cccc(Br)c2)cc1 | 11 |
| CCC(C)(CC)[C@@](O)(C#CC[N+]1(Cc2ccccc2)CCCCC1)c1ccccc1 | 22 |
| CC[C@H]1Cn2c(C(=O)NCc3ccc4c(c3)OCO4)cc3c(Cl)ccc(c32)O1 | -10 |
| FC(F)(F)C1CCCC(NCc2c[nH]nc2-c2cccnc2)C1 (configuration not stated) | 3 |
| CCOC(=O)C1CCC(CN(Cc2ccc(OC)cc2)S(=O)(=O)c2cc(C(=O)Nc3ccc(OCC)cc3)ccc2F)CC1 (configuration not stated) | 6 |
| COCCNc1nc(-c2ccccc2OC)c2c(N)n(-c3ccc(F)cc3)nc2n1 | -5 |
| COc1cccc(Cn2c(=O)c3sccc3n(CC(=O)Nc3ccc4c(c3)OCO4)c2=O)c1 | 16 |
| CCc1ccc(C2=Nc3cccnc3N(CC(=O)Nc3c(C)cc(C)cc3C)C(=O)C2)cc1 | 2 |
| O=C(CNC(=O)c1ccc(C(F)(F)F)cc1)Nc1cnc2c(c1)COCC2 | 4 |
| Nc1n[nH]c2c(Cl)c3nnc(-c4ccccc4)n3c(Cl)c12 | 13 |
| Cn1c(=O)c2c(nc3nc(N4CCOCC4)n(CC(=O)c4ccc(Cl)cc4)n32)n(C)c1=O | 0 |
| Cn1c(CN2CCOC[C@@]23CCOC3)nnc1C1CC1 | 13 |
| COC(=O)C12CCC(C(=O)NC[C@H]3CCCOC3)(CC1)CC2 | 2 |
| O=C(NCCCc1ccccc1)[C@H]1CCCN(c2nc3ccccc3[nH]2)C1 | -4 |

| Compound | % Inhibition [%] |
| --- | --- |
| COc1cccc([C@H]2CC(=O)Nc3c2cnn3C)c1 | -11 |
| CC(C)c1cc(=O)[nH]c(-n2nc(C3CC3)cc2NC(=O)Cc2ccc(Cl)cc2)n1 | 67 |
| Cc1cc(-c2ccccc2)cc(-c2ccccc2)c1-c1cc(-c2ccccc2)cc(-c2ccccc2)n1 | -3 |
| CC[C@@](C)(C(=O)NC1CCCC1)N(Cc1ccco1)C(=O)c1ccc2c(c1)OCO2 | -9 |
| CC(C)(C)c1noc(OCc2cccc(C#N)c2)n1 | 14 |
| Cc1cccc(NC(=O)CCC(=O)OCC(F)(F)F)c1C | -1 |
| CN(Cc1cnn(-c2ccccc2)n1)c1ncnc2[nH]ncc12 | 10 |
| COc1ccsc1S(=O)(=O)N(CCN(C)C)C1CCCC1 | -9 |
| Cc1ccn(-c2ccc(C(=O)NC3CCCC3)cn2)n1 | -9 |
| COc1ccc(-n2nc(C(=O)N3CCN(c4ncccn4)CC3)c(=O)cc2OC)cc1 | -29 |
| COc1cc(OC)nc(-n2nc(C)cc2C(=O)Nc2ccc(Cl)cc2)n1 | 18 |
| COc1ccccc1OCC(=O)Nc1ccccc1-n1cnnc1C | 12 |
| O=S(=O)(Cc1cc(Cl)cc(Cl)c1)NCCCCn1ccnc1 | -11 |
| Cc1nc(-c2ccc(N3CCC(NCCCn4ccnc4)CC3)cc2)cs1 | 23 |
| Cc1ccccc1[C@H]1CCN(c2ccc(NC(=O)c3ccc(Cl)cc3)c(C(=O)O)c2)C1 | -17 |
| Cc1cccc2sc(N3CCC[C@H](CNS(N)(=O)=O)C3)nc12 | 9 |
| N#Cc1nc2c(C#N)c(N)n(CCc3ccccc3)c2nc1C#N | 92 |
| CC(C)N(CCS(C)(=O)=O)C(=O)NCc1ccco1 | 10 |
| Cc1ccccc1CNC(=O)[C@H]1CCCN(c2nc3cccnc3n(Cc3ccccc3)c2=O)C1 | -6 |
| Cc1ccc(Cl)cc1N1CCN(C(=O)c2ccc3noc(-c4ccc(F)cc4)c3c2)CC1 | -13 |
| COC(=O)c1c(NC(C)=O)c2cc(NC3CCOCC3)cnc2n1CCc1ccc(OC)cc1 | 61 |
| CC(C)(C)OC(=O)NC1CCN(c2ncc(C(=O)NCc3ccc(F)c(Cl)c3)c(N)n2)CC1 | -10 |
| Fc1ccccc1N1CCN(C2CCN(Cc3c[nH]c4ccccc34)CC2)CC1 | 33 |
| Cc1cc(-c2nc(C3(c4ccncc4)CCC3)no2)ccn1 | 4 |
